Records with an inconclusive call do not appear. Entries that show only a call come without a potency. Active and inactive are the calls of the source. Calls come from the whole dose curve; as a rule, active = well fitted curve in the direction sought with a large enough effect; inconclusive = small, poorly fitted or top-dose-only effect, or another doubt; inactive = no such curve, though single readings can be large; an effect the other way counts as inactive or inconclusive.
Key:
[1] = biological target: Glutathione peroxidase 1 (Homo sapiens) (UniProt P07203); experiment: Primary qHTS Assay for Inhibitors of Recombinant Selenoprotein Glutathione Peroxidase 1 (GPX1) (AID 1845191); settings: outcome: dose series up to 48.8 µM; note: nearly all actives have a fitted effect of over 65% in size
Summary of the method: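 10 nM GPX1 + cpd, 30 min RT; start w/ 1 mM GSH, 0.5 mM cumene hydroperoxide, 0.5 mM NADPH, 100 nM GR, 0.01% BSA; buffer 50 mM Tris-HCl pH 7.5, 2 mM EDTA, 150 mM NaCl; Fl 340/450, 0 & 15 min.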

[2] = biological target: Phospholipid hydroperoxide glutathione peroxidase GPX4 (Homo sapiens) (UniProt P36969); experiment: Primary qHTS Assay for Inhibitors of Recombinant Selenoprotein Glutathione Peroxidase 4 (GPX4) (AID 1845192); note: nearly all actives have a fitted effect of over 65% in size
Summary of the method: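 NADPH consumption, followed by fluorescence at 340/450 nm between 0 and 15 min, reports GPX4 activity via coupled glutathione reductase (100 nM). Enzyme 200 nM was pre-exposed to compound 30 min; 0.5 mM cumene hydroperoxide and 1 mM GSH served as substrates.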

[3] = biological target: Metallo-beta-lactamase type 2 (Klebsiella pneumoniae) (UniProt C7C422); experiment: qHTS to identify inhibitors of the New Delhi Metallo-beta-lactamase (NDM): assay validation screen against the NCATS LOPAC Collection (AID 1794843); note: series mostly up to about 38 µM
Summary of the method: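 Absorbance at 485 nm from nitrocefin turnover (50 uM solution added), read at plateau, gives the read-out. Compounds in DMSO were incubated first with 2 nM final NDM-1 in pH 7.0 HEPES buffer containing 1 uM ZnSO4 and 0.01% Tween20.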

[4] = biological target: Nuclear receptor subfamily 1 group I member 3 (Homo sapiens) (UniProt Q14994); experiment: Primary qHTS for antagonist of constitutive androstane receptor (CAR) against the NCATS DSHEA and TCM libraries (AID 1794836);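 note: HepG2 cells stably expressing hCAR with CYP2B6 luciferase reporter stimulated by CITCO; series mostly up to about 40 µM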
Summary of the method: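 Antagonist mode: CAR reporter luminescence (ONE-Glo) in HepG2-CYP2B6-hCAR cells stimulated with 48 uM CITCO (final) over 24 h at 37 C, compounds titrated; viability read first by CellTiter-Fluor fluorescence.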

[5] = Viability counterscreen for antagonist of constitutive androstane receptor (CAR) against the NCATS DSHEA and TCM libraries (AID 1794837);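 note: compound exposure lasted 24 h before viability reading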
Summary of the method: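 Viability was measured by CellTiter-Fluor fluorescence (405/540 nm, 1 hr) in HepG2-CYP2B6-hCAR cells. Cells were co-treated 24 hr with 48 uM CITCO (final), antagonist mode, and test substances.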

[6] = Viability counterscreen for agonist of constitutive androstane receptor (CAR) against the NCATS DSHEA and TCM libraries (AID 1794838)
Summary of the method: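 Cell viability, from CellTiter-Fluor fluorescence (405/540 nm), was scored after a 24 h, 37C exposure of HepG2 cells carrying CYP2B6 reporter and hCAR to test substances in presence of 0.75 uM PK11195.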

[7] = biological target: Nuclear receptor subfamily 1 group I member 3 (Homo sapiens) (UniProt Q14994); experiment: Primary qHTS for agonist of constitutive androstane receptor (CAR) against the NCATS DSHEA and TCM libraries (AID 1794839);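 note: HepG2 cells expressing human CAR with a CYP2B6 reporter plus PK11195 antagonist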
Summary of the method: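 Agonist mode in presence of hCAR antagonist PK11195 (0.75 µM final): test substances, 24 h, 37 °C, on HepG2-CYP2B6-hCAR cells. Same-well readouts: fluorescence viability, then ONE-Glo luminescence; CITCO as reference agonist.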

[8] = HepG2 viability counterscreen (readout 2: ATP content) against the NCATS DSHEA and TCM libraries (AID 1794840);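 note: HepG2 cells exposed to substances for about 24 h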
Summary of the method: (§1)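 Readout 1: cellular protease activity, GF-AFC substrate (25 uM final, 30 min, fluorescence 380/510 nm). Readout 2: ATP content by CellTiter-Glo luminescence after 30 min at RT. Both follow ~24 h exposure of HepG2 cells (1,000/well) to substances.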

[9] = HepG2 viability counterscreen (readout 1: protease activity) against the NCATS DSHEA and TCM libraries (AID 1794841);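 note: cells exposed to compounds for about 24 h before the protease read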
Summary of the method: as §1

[10] = biological target: Luciferin 4-monooxygenase (Photinus pyralis) (UniProt P08659); experiment: Primary firefly luciferase (FLuc) qHTS assay for identification of artifact compounds. (AID 1845220); settings: outcome: dose series up to 54.1 µM; note: nearly all actives have a fitted effect of over 60% in size
Summary of the method: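 FLuc 10 nM; luciferin 10 uM; ATP 10 uM; Tris-acetate pH 7.6, Mg-acetate 10 mM; 15 min RT preincubation; 5 min reaction; luminescence.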

Chain of Glutathione peroxidase 1 (Homo sapiens) (P07203 whole entry, looked up): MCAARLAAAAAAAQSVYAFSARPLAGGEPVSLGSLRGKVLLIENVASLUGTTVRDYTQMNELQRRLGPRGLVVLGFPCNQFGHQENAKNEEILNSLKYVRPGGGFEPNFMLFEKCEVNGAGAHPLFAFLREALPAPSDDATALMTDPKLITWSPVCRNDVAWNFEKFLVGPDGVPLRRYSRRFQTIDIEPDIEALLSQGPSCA
Chain of Nuclear receptor subfamily 1 group I member 3 (Homo sapiens) (Q14994 whole entry, looked up): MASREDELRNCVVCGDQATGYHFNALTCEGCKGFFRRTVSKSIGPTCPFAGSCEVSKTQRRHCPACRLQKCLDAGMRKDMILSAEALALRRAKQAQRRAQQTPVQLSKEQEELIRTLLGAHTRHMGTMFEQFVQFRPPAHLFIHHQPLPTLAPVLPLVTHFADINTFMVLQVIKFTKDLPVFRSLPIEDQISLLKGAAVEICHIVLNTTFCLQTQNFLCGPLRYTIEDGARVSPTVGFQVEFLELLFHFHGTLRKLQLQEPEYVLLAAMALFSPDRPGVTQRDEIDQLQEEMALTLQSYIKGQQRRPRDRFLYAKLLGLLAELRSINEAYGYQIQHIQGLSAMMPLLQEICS
Chain of Metallo-beta-lactamase type 2 (Klebsiella pneumoniae) (C7C422 whole entry, looked up): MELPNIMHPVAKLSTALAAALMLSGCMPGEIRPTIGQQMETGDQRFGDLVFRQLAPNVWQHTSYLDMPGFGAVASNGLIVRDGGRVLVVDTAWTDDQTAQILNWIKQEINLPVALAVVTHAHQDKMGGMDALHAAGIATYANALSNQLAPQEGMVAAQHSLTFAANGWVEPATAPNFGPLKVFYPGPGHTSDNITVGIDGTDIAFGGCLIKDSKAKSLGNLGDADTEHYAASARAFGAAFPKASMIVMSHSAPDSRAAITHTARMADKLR
Chain of Phospholipid hydroperoxide glutathione peroxidase GPX4 (Homo sapiens) (P36969 whole entry, looked up): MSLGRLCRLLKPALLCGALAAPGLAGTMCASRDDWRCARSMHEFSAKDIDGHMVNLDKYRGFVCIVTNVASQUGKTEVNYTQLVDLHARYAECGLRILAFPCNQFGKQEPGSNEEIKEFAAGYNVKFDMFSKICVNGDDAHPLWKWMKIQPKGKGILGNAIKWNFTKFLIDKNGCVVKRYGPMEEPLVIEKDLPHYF

C[C@@H]1CC[C@H]2[C@@H](C)C(=O)O[C@@H]3O[C@@]4(C)CC[C@@H]1[C@]32OO4
outcome [1]: inactive
Potency [2]: inactive

O=C(O)c1nn(Cc2ccc(Cl)cc2Cl)c2ccccc12
outcome [3]: inactive
outcome [1]: inactive
Potency [2]: inactive

COc1ccc2cc3[n+](cc2c1OC)CCc1cc2c(cc1-3)OCO2
outcome [4]: inactive

C/C=C/c1ccc(OC)cc1
outcome [4]: inactive

COc1ccc(C(=O)N2CCCC2=O)cc1
outcome [3]: inactive
outcome [1]: inactive
Potency [2]: inactive

C=CC[C@]1(O)CC[C@H]2[C@@H]3CCC4=CC(=O)CCC4=C3C=C[C@@]21C
outcome [1]: inactive

NC(=O)CN1CCCC1=O
outcome [3]: inactive
outcome [1]: inactive
Potency [2]: inactive

OC[C@H]1O[C@@H](OCCc2ccc(O)cc2)[C@H](O)[C@@H](O)[C@H]1O
outcome [4]: inactive

Nc1nc2ncc(CNc3ccc(C(=O)N[C@@H](CCC(=O)O)C(=O)O)cc3)nc2c(=O)[nH]1
outcome [4]: inactive

C[C@]12CC[C@H](O)CC1=CC[C@@H]1[C@@H]2CC[C@]2(C)C(=O)CC[C@@H]12
outcome [4]: inactive
outcome [5]: inactive
outcome [6]: inactive
outcome [7]: inactive
outcome [8]: inactive
outcome [9]: inactive
outcome [1]: inactive
Potency [2]: inactive
outcome [10]: inactive

CC[C@]1(O)CC[C@H]2[C@@H]3CCC4=CCCC[C@@H]4[C@H]3CC[C@@]21C
outcome [1]: inactive

CCN(CC)Cc1nccn1-c1ccc([N+](=O)[O-])cc1C(=O)c1ccccc1Cl
outcome [1]: inactive
Potency [2]: inactive

CN1C2CCC(C)(C)C1CC(OC(=O)C(O)(c1cccs1)c1cccs1)C2 (stereo not drawn)
outcome [1]: inactive
Potency [2]: inactive

CNC(C)Cc1ccccc1OC (stereo not drawn)
outcome [1]: inactive
Potency [2]: inactive

Oc1ccc(/C=C/c2cc(O)cc(O)c2)cc1
outcome [4]: inactive

Source: PubChem BioAssay (NCATS)
